# Results filed as inconclusive are left out. Values without a mark were called inactive. The call rests on the fitted dose curve; in most records, active means well fitted cell-killing curve with a large enough effect in the repeat runs; inconclusive means weak or mixed curves, or effect the other way; inactive means no such curve, though single readings can be large or run the other way.
# Assay: qHTS assay to identify small molecule agonists of the farnesoid-X-receptor (FXR) signaling pathway - cell viability counter screen (AID 743218); further: nearly all actives have a fitted effect of over 45% in size
# Settings: FXR-bla HEK293T viability, CellTiter-Glo luminescence, 16 h; series mostly up to 62.6 µM; viability change, negative = cytotoxic: at the top concentration
# Description: U.S. Tox21 Program National Center for Advancing Translational Sciences [NCATS] NIH Chemical Genomics Center [NCGC] U.S. Environmental Protection Agency [EPA] National Institutes of Environmental Health Sciences [NIEHS] National Toxicology Program [NTP] U.S. Food and Drug Administration [FDA] Tox21 Assay Overview: The farnesoid-X-receptor (FXR), a nuclear hormone receptor, is highly expressed in liver, intestine, kidney and adrenal cortex. Natural ligands of FXR are the bile acids (Cholic acid, Chenodeoxy cholic acid etc). FXR is an important regulator of diverse metabolic pathways, including the bile acid homeostasis, lipid and glucose metabolisms. FXR regulates the expression of target genes by binding either as a monomer or as a heterodimer with the retinoid X receptor (RXR). Numerous studies have reported that FXR exerts protective function during cholestasis, diabetes, liver regeneration, and cancer. To identify compounds that activate FXR signaling, GeneBLAzer FXR-UAS-bla HEK 293T cell line (Invitrogen, Carlsbad, CA) containing a beta-lactamase reporter gene under the control of a UAS response element was used to screen the Tox21 10K compound library. The cytotoxicity of the Tox21 compound library against the FXR-bla cell line was tested in parallel by measuring the cell viability using CellTiter-Glo assay in the same wells.
# Tox21 Assay Protocol Summary: FXR-bla cells were dispensed at 5000 cells/5uL/well in 1536-well black wall/clear bottom plates using a Multidrop Combi (Thermo Fisher Scientific, Waltham, MA) dispenser. After the assay plates were incubated at 37 C and 5% CO2 for 5 h, 23 nL of compounds dissolved in DMSO, positive controls or DMSO only was transferred to the assay plate by a Pintool station (Kalypsys, San Diego, CA). The assay plates were incubated at 37C for 16 h. After 1 uL of LiveBLAzerTM B/G FRET substrate was added using a Bioraptr Flying Reagent Dispenser (FRD) workstation (Beckman Coulter, Indianapolis, IN), the plates were incubated at room temperature for 2 h, and fluorescence intensity was measured by an Envision plate reader (PerkinElmer, Shelton, CT). For cell viability readout that measures cytotoxicity, 4uL/well of CellTiter-Glo reagent was added into the assay plates using a Bioraptr FRD. After 30 min incubation at room temperature, the luminescence intensity in the plates was measured using a ViewLux plate reader (PerkinElmer).
# On the % scale 0 is the no-effect control and ±100 the full control effect.
row,Structure (SMILES),"viability change, negative = cytotoxic"
1,CCOCCOCCOCC,17.6%
2,O=P(O)(O)OP(=O)(O)O,-4.13%
3,C=C(C)C1CCC(C)(O)CC1 (stereo not given),-18.2%
4,Nc1ccc(S(=O)(=O)Nc2ccc(Cl)nn2)cc1,7.98%
5,COc1cc2c(cc1OC)C(=O)CC2,37.7%
6,O=C1c2ccccc2C(=O)c2cc(S(=O)(=O)O)ccc21,-14.7% [at 81.1 µM]
7,Cc1ccccc1N=O,1.57% [at 81.1 µM]
8,NCCS,4.2%
9,CC1=C(C(=O)O)N2C(=O)[C@@H](NC(=O)[C@H](N)c3ccc(O)cc3)[C@H]2SC1,9.33%
10,CC(C)CC(C)CC(C)CC(C)COC(=O)c1ccccc1C(=O)OCC(C)CC(C)CC(C)CC(C)C (stereo not given),7.12%
11,CCCC/C=C\CCCCCCCCCC=O,14.3%
12,O=C(Nc1ccc(Cl)c(Cl)c1)C1CC1,14.6%
13,Nc1ncnc(Nc2ccccc2)n1,0.3%
14,CC(COC(C)(C)C)OCCCO (stereo not given),-9.73%
15,CC(S)C(=O)NCC(=O)O (stereo not given),1.41%
16,COc1cc(N)ccc1C,-17%
17,O=C(c1ccc(O)cc1)c1ccc(O)c(O)c1O,-4.1% [at 81.1 µM]
18,CC(C)(C)c1cc(CCC(=O)NN)cc(C(C)(C)C)c1O,-17.8%
19,CN(CCOc1ccc(NS(C)(=O)=O)cc1)CCc1ccc(NS(C)(=O)=O)cc1,7.37%
20,CCN(C)C(=O)Oc1cccc([C@H](C)N(C)C)c1,-1.64%

row,Structure (SMILES),"viability change, negative = cytotoxic"
1,Cc1[nH]cnc1-c1ccc(Cl)cc1,2.14%
2,Cc1cccc(C)c1NC(=O)c1ccccc1C(=O)O,3.05%
3,CCCCCOC(=O)CCC,-3.21%
4,C[C@@H]1O[C@@H](O[C@@H]2[C@@H](O)[C@H](OCCc3ccc(O)c(O)c3)O[C@H](CO[C@@H]3O[C@H](CO)[C@@H](O)[C@H](O)[C@H]3O)[C@H]2OC(=O)/C=C/c2ccc(O)c(O)c2)[C@H](O)[C@H](O)[C@H]1O,2.37%
5,Cc1cc(C(C)(C)C)c(O)c(C)c1CC1=NCCN1,-13.2%
6,NC(CO)C(=O)NNCc1ccc(O)c(O)c1O (stereo not given),-14.4%
7,CC1COc2ccccc2N1 (stereo not given),0.155%
8,CC(=O)CCCCn1c(=O)c2c(ncn2C)n(C)c1=O,-13.3%
9,C=CC(OCC)OCC,10.5%
10,CCc1ccc(C=O)cc1,0.779%
11,CC(C)CCCCOC(=O)c1ccccc1C(=O)OCCCCC(C)C,17.1%
12,BrCCCCCBr,-0.581% [at 81.1 µM]
13,CCN(CC)CC(=O)Nc1c(C)cccc1C,-1.44%
14,OCCCCC(O)CO (stereo not given),-8.89%
15,O=C1c2ccccc2C(=O)C1c1ccccc1,12.6%
16,COc1ccc(OC)c(Cl)c1,-20.9%
17,CC(=O)Nc1ccc(S(=O)(=O)Cl)cc1,4.87%
18,CCOc1cc([N+](=O)[O-])c(OCC)cc1N1CCOCC1,0.343%
19,CCCCCCN,14.9%
20,CCCCCCCCC1CCC(=O)O1 (stereo not given),6%

# Reference: PubChem BioAssay (Tox21)
